# In the supplement of paper PMC11417369:
# ± gives the standard deviation of the averaged measurements. Over roughly 25,000 sequences, “ln(normalized median fluorescence intensity)” has its median near 8.6; the highest 2% begin near 10. The entries come from a sample that favours the highest values as a whole.
# System: PfAP2-EXP AP2 domain (GST-tagged)
# Test: gcPBM binding intensity (ln(normalized median fluorescence intensity)); higher = stronger DNA binding
# Outline: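 An Agilent 4 × 180k array carrying primer-extended double-stranded 36-bp intergenic genomic probes and negative controls received GST-tagged P. falciparum DNA-binding domains expressed in E. coli, about 25 μg on average, for 1 h. The binding buffer contained 1× PBS, 1% milk, 0.2 mg/ml BSA, 0.5% salmon testes DNA and 0.03% Triton X-100. Binding intensity is the top Masliner-normalised natural-log median intensity across replicate spots of either probe orientation, read after Alexa488 anti-GST antibody staining and a 488 nm scan.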
row,Sequence,gcPBM binding intensity (ln)
1,GTAAGAAACAGACACACACACATATATATATATATA [CACACA_site794],10.2 ± 0.24
2,ATCAAAAGAAAACACACACACATACATATATATATA [CACACA_site3795],9.81 ± 0.28
3,TGTGCTATATTCATATGTACATATAATTATTATATA [XGTACX_site3549],8.86 ± 0.028
4,ATGAATATATATATTTGTACATATGTATATATATAT [XGTACX_site7527],9.71 ± 0.15
5,TAAATATGTATAAATTGTACAAAATATATGAATAGT [XGTACX_site5659],8.94 ± 0.29
6,TACTTACACTGTTTTTGTACTTATTTCCCTTTTATT [XGTACX_site2158],9.12 ± 0.6
7,TTCTAGAAAACTGATCGTACAAATAAATATAGACAC [XGTACX_site2808],8.88 ± 0.28
8,TCTATAAAGGAATATACACACATATATATATATATA [CACACA_site410],10 ± 0.26
9,CTCATCCTTACATACACACACATATATTTATTTATA [CACACA_site6202],8.99 ± 0.39
10,TGAATATTTCTATATACACACATATAAATATAAATA [CACACA_site7593],8.26 ± 0.36
11,TATGTGCCAAAACACACACACATATATATATATATA [CACACA_site469],10.2 ± 0.11
12,TGTAGTCTGGAGAAACGTACACAGTATCTGGTAACA [XGTACX_site4938],8.34 ± 0.36
13,GTTACATACAGATACACACACATATATATATATATA [CACACA_site4652],10.2 ± 0.15
14,ACTAAAAGATATATAATTTCTTTCTTATTTATTTTT [CACACA_negctrl_site842],8.1 ± 0.35
15,ATAAAATTTTATATGGGTACATAATATAATATATAT [XGTACX_site8160],8.84 ± 0.41
16,AGAAACCTTGTTAGTTAGCATATATATATATATATA [CACACA_negctrl_site372],10.2 ± 0.49
17,TTTGCAACATATAAAAGTACAAATAATATATTTATT [XGTACX_site890],8.41 ± 0.43
18,ATTTTATTTTCATATGAACACACATATATATATTAT [CACACA_site8741],9.15 ± 0.47
19,GTAGTAATAAATCTAGTGCATTATATATAACAAAAA [GTGCAC_site9803],8.81 ± 0.3
20,AATATATTTTAATACACACACACATATATATATATA [CACACA_site5969],10.3 ± 0.34
21,TATATAAATATACACCCACACACATATATATATATA [CACACA_site9247],10.2 ± 0.26
22,TATTATTTTTTTATTCTATTAAAAAGAAAAAAATGA [CACACA_negctrl_site407],7.95 ± 0.47
23,TATTTATTCTCCAACACACACACATATATATATATA [CACACA_site2894],10.1 ± 0.43
24,AATTTTAATTATATCACACATAATATATACCAAAAA [CACACA_site6011],8.51 ± 0.38

row,Sequence,gcPBM binding intensity (ln)
1,AAGAAATAAATACATACACACATATATATATATATA [CACACA_site3362],10 ± 0.34
2,TTTAATAAATAAATAAATAAAATATATTAAAAACCA [CACACA_negctrl_site80],8.38 ± 0.36
3,TATGTGAAATAAGGATGTACAATTTTGATTTCCCCA [XGTACX_site8389],8.86 ± 0.52
4,ATAAAAATGGTGTTAACACACACATATATATATATA [CACACA_site8089],10.1 ± 0.38
5,TTTTTTAAAAATATTATCATCGTAACAAGAAATCGA [CACACA_negctrl_site1111],8.45 ± 0.4
6,AATATACAAAATAAATAAAATATATATATATATATA [CACACA_negctrl_site216],10.2 ± 0.28
7,ATATATATATATATATGTACACATTAATGTTTTTTT [XGTACX_site167],10.4 ± 0.24
8,TCTTTATTATTCGCCACACACATATATATATATATA [CACACA_site3077],10.2 ± 0.43
9,GCTCAATGTTTTACATGTACATATATATATATATAT [XGTACX_site8210],10.2 ± 0.33
10,TAATTAATAATAATATGTACATATTAATATATTATT [XGTACX_site6900],8.29 ± 0.24
11,TTATATGGATATACAGTGCATATATACATATAAGTG,8.61 ± 0.26
12,ATATATATATATATATGTACATATGTTAGGATCAAA [XGTACX_site8626],10.2 ± 0.33
13,AAATATTTTTTAATTGTTCACTTGGTGGATCATTAA [CACACA_negctrl_site922],8.28 ± 0.28
14,GGATTCAAAAAAAAAAATAAAAGTAAATAATAAATA [TGCATGCA_negctrl_site348],8.27 ± 0.42
15,AATACATATAATACAACACACAAGTAATATAAACCT [CACACA_site3597],8.87 ± 0.53
16,TGAAAAAATATAATTTGTACATATCAGGCAAAAATG [XGTACX_site1824],8.68 ± 0.38
17,AAAAAAAAATGAAAAGAAAAAAAAAGAAAAAAGGGA [CACACA_negctrl_site287],8.61 ± 0.67
18,TTATGTTCTTTAAAACCACACACCCCCCAACCCCCC [CACACA_site8742],10.9 ± 0.29
19,ATAAAATTATATTTTGCATGCAGGCCTTTTTCTTAA [TGCATGCA_site1030],9.94 ± 0.14
20,ATATAGATGCATAATACACACATCAGATAATTAACC [CACACA_site6871],8.64 ± 0.33
21,TACATATTTATATACACACACACACGGATATTTATA [CACACA_site7239],8.94 ± 0.28
22,AACTTACTCTTTACAAGTACGTAAAAGAAATAGAAA [XGTACX_site1782],8.51 ± 0.41
23,ATTCTACCACGCGATATACACACTTGTAGACATCTT [CACACA_site188],8.97 ± 0.49
24,TGTATAAGGTTTTTACGTTTTGAAGGATGTATTGTT [CACACA_negctrl_site1245],8.59 ± 0.6

row,Sequence,gcPBM binding intensity (ln)
1,TTTTTTATTCCATAATATAATATGTTTTGAAATTTG [GTGCAC_negctrl_site440],8.27 ± 0.33
2,ATAAAAAAAAATATATGTACATATATAAATTGATAT [XGTACX_site7409],8.73 ± 0.42
3,TAATTTCTTATGTATTGTACATATAATATATGATAT [XGTACX_site4898],8.52 ± 0.41
4,CATATATACACATACACACACACACGGACACGCACA [CACACA_site6910],8.87 ± 0.53
5,TATATATAAATATATGTGCACTTTTTATATTTATAT,9.06 ± 0.099
6,TATAATATATTTATATGTACTTATTTATTTATATAT [XGTACX_site6519],8.39 ± 0.34
7,TTAAAACCAAAACACAGTACATATATATATATATAT [XGTACX_site5668],10.3 ± 0.23
8,TTTATTTTTTGTGGCACACAGAAGAAACAAGAACAA [CACACA_site1696],9.12 ± 0.35
9,ATTATATATATATATAAACACACATAAATATAAATA [CACACA_site8291],8.56 ± 0.38
10,TTTCTATTACGAACGTGTACATACATTATTCTTAAA [XGTACX_site5816],8.88 ± 0.26
11,TATATACATATATATACACACATATATATATTTTAT [CACACA_site3788],8.26 ± 0.4
12,TATAAAAAAAACGAAAAAAAAAAAAAAAATACAGGA [TGCATGCA_negctrl_site585],8.54 ± 0.61
13,TTTAATATATATATGTGTACATATAAATTATATATA [XGTACX_site8511],8.2 ± 0.23
14,AGATAAAAAAAGTACACACACACATATATATATATA [CACACA_site3072],10.2 ± 0.26
15,TATATAAACACGTACACACACATATAGGTATTTATA [CACACA_site7615],8.71 ± 0.49
16,ATTTTGTATATATTTTGTACATATTTTGTATATATT [XGTACX_site885],8.68 ± 0.3
17,CCAACATATATTATCACACACATATATATATATATA [CACACA_site2016],10.2 ± 0.22
18,GCCAATAAAGATGTGGTGCATTATATATATATATAT,10.3 ± 0.23
19,AAGAAATAAATACATACACACATATATAAATAAATA [CACACA_site7559],8.68 ± 0.18
20,GAAAAAAAAAAAAAAAAACACACGGTACATTCAAAG [CACACA_site303],8.5 ± 0.58
21,ATTTAGTATTCGAAACGTACACATATATATATATAT [XGTACX_site3910],10.2 ± 0.4
22,AATTATAAAAAAAAAAAAAAAAAAAAAAACTAAATG [CACACA_negctrl_site1379],8.11 ± 0.47
23,ATATATATATATATATGTACACAGGACAATAATCCT [XGTACX_site6383],10.2 ± 0.33
24,CATATACACGAACACACACACATATATATATATATA [CACACA_site4437],10.3 ± 0.39

row,Sequence,gcPBM binding intensity (ln)
1,TAATAAAAAAAGTGCACACACATAATATATATATAT [CACACA_site3340],9.74 ± 0.28
2,ATATTGAATTCCAACACATGCAAAACTTTCGGTTTT [TGCATGCA_site485],8.8 ± 0.38
3,ATTCTAAATAATAAGAGTACAAATAATATGGAGAAG [XGTACX_site5209],9.12 ± 0.51
4,ATTTTCATGATAAAGGTGCAATTATTTTTATAAGAA,8.74 ± 0.13
5,ATATTTTAATTATAAAGTACATAAAAATATATAAAC [XGTACX_site6705],8.58 ± 0.3
6,CATATATACGCATACACACACACACCCACACCCACA [CACACA_site1725],8.79 ± 0.52
7,CACAAAAAGAAACACACACACATATATATATATATA [CACACA_site999],10.2 ± 0.22
8,ATATAAATAAAAAAAAAAAAAAAAAAAAAAAAAAAA [CACACA_negctrl_site972],8.01 ± 0.43
9,CTTTTCTATTTTTTCGTGCACTATAAATATTTTAAT,9.6 ± 0.23
10,TTAAAAAGAAAGTTCACACACATATATATGACGGAA [CACACA_site2602],8.93 ± 0.45
11,TTCAAATTGTTTATATGTACTTATAAAAATTGTCTG [XGTACX_site977],8.35 ± 0.42
12,ATATTTATGAAGTTCACACATATATATATATATATA [CACACA_site5954],10.3 ± 0.52
13,AGTAGCATATTCTATTGTACATATATATATATATAT [XGTACX_site2980],10.2 ± 0.56
14,TATATATATATATACACACACACACCGATATATATA [CACACA_site8813],10.3 ± 0.41
15,ATATAATATTTCATGTGGACACATTTTATGATTGTA [XGTACX_site8770],8.74 ± 0.38
16,CTTACCAAAAGACACACACACACAAGATATATAAAT [CACACA_site6964],8.77 ± 0.56
17,ATTTAAAAAAAAAAAAAAAAAAAAAAAAAAAGAAAA [CACACA_negctrl_site722],8.01 ± 0.43
18,AATATTTAAGTACTGGTGCGTGTATATAATGATTAA [GTGCAC_site9633],8.665 ± 0.078
19,TTTTTTTTTTTTTTATGTACATATATATATTTTATT [XGTACX_site6915],8.61 ± 0.6
20,CATTATTATTAACATACACACGTGTTAAATACACCC [CACACA_site6118],8.91 ± 0.6
21,ATGGACAAGTTAAACGCACACAAATATATACAGACA [CACACA_site1652],9.15 ± 0.73
22,TTTTTCTTAAAAAATTGTACACATATATATATATAT [XGTACX_site542],10.3 ± 0.22
